Screens as filed in PubChem.
HP1b binding inh – HTS for Inhibitors of HP1-beta Chromodomain Interactions with Methylated Histone Tails. Chromobox protein homolog 1 (Homo sapiens), P83916. AlphaScreen HP1-beta / biotin-H3K9me3 peptide binding. Potency, µM (doses to about 114 µM), for inactives: top-dose activity change, negative = inhibition, usual class: inhibitors. actives 0.56% (n = 390,000). AID 540317, 2011; note: nearly all actives have a fitted effect of over 70% in size
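Compound inhibition of the preformed complex between 50 nM HP1-beta and 50 nM biotinylated H3K9me3 peptide was read by AlphaScreen. Buffer was PBS pH 7.4 with 0.01% Tween-20. Incubations ran 30 min at room temperature, with 10 ug/mL donor/acceptor beads.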
JMJD2A Tudor – qHTS Assay for Inhibitors of JMJD2A-Tudor Domain; Lysine-specific demethylase 4A (Homo sapiens), O75164; AlphaScreen JMJD2A-Tudor / H3K4me3 peptide binding; Potency, µM (doses to about 114 µM), without a hit: top-dose activity change, negative = inhibition, actives largely listed as inhibitors; actives 4.4% (n = 390,000); AID 504339, 2011; note: % is set by controls: 0 for no effect and ±100 for the full control effect; nearly all actives have a fitted effect of over 50% in size
L3MBTL1 block – qHTS Assay for the Inhibitors of L3MBTL1 | Lethal(3)malignant brain tumor-like protein 1 (Homo sapiens), Q9Y468 | actives 0.66% (n = 230,000) | Potency, µM (top dose mostly 57.1 µM), for inactives: at the highest dose activity, negative = inhibition, usual class: inhibitors | AlphaScreen L3MBTL1–H3K9me1 peptide binding; note: % is set by controls: 0 for no effect and ±100 for the full control effect; nearly all actives have a fitted effect of over 60% in size
Target sequence (Q9Y468 whole entry, looked up): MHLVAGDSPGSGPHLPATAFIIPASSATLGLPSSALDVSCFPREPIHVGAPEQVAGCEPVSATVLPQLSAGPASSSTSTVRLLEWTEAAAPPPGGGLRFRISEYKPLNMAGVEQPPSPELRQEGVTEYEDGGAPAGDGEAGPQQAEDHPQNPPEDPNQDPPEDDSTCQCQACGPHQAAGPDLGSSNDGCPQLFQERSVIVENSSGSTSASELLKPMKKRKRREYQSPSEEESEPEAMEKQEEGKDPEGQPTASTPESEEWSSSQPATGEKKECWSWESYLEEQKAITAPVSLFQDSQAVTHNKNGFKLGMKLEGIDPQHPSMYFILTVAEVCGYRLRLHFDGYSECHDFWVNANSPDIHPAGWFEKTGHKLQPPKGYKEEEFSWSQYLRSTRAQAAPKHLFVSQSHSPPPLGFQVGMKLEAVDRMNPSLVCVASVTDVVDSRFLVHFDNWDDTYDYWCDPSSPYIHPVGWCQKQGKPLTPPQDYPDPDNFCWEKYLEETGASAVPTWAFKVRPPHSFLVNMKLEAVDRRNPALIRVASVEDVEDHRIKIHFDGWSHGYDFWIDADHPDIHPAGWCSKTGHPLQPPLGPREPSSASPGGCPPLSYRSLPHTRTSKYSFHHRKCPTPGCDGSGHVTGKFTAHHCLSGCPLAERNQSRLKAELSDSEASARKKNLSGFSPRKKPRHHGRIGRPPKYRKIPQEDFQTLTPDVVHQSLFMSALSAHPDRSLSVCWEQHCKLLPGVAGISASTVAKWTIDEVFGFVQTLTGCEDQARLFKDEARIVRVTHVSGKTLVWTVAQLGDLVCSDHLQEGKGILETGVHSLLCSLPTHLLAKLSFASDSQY
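L3MBTL1 50 nM + b-AHA-H3(1-15)K9me1 75 nM, 30 min RT; compound added, 30 min RT; streptavidin donor/Ni-chelate acceptor beads 10 ug/mL each final, 30 min RT dark; AlphaScreen read.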
G9a inh – qHTS Assay for Inhibitors of Histone Lysine Methyltransferase G9a | G9a H3K9 monomethylation, AlphaScreen, 2 h | Potency, µM (highest dose often 102 µM), for inactives: top-dose activity, negative = inhibition, hits mostly inhibitors | actives 8.8% (n = 350,000) | AID 504332, 2011; note: % is set by controls: 0 for no effect and ±100 for the full control effect; nearly all actives have a fitted effect of over 75% in size
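Readings reflect AlphaScreen signal from monomethyl-H3K9 antibody detection. HMT at 20 nM; substrate b-H3K9 500 nM; cofactor SAM 20 uM; 2 h RT reaction; compounds tested as titrations in qHTS with 15 min preincubation.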
BAZ2B inh – qHTS Assay for Inhibitors of BAZ2B; Bromodomain adjacent to zinc finger domain protein 2B (Homo sapiens), Q9UIF8; AlphaScreen BAZ2B-H3K14Ac peptide displacement; actives 4.4% (n = 360,000); Potency, µM (highest dose often 114 µM), for inactives: at the highest dose activity change, negative = inhibition, actives largely listed as inhibitors; AID 504333, 2011; note: % is set by controls: 0 for no effect and ±100 for the full control effect; nearly all actives have a fitted effect of over 60% in size
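Compounds, titrated to a top concentration of 110 uM, were incubated 30 min at room temperature with preformed BAZ2B/acetyl-K14 H3 peptide complex (50 nM each). Proximity signal was measured by AlphaScreen after 20 min with beads.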
* = called active by the depositor; ? = inconclusive; . = no result given; [ ] = dose if it differs, or a comment. Hits are enriched below; roughly 11% of the tested compounds scored in any of these assays. Calls come from the whole dose curve; as a rule, active = well fitted inhibition curve with a large enough effect; inconclusive = small, poorly fitted or top-dose-only effect; inactive = no such curve, though single readings can be large or run the other way. Potency is the fitted concentration of half-maximal effect.

SMILES	HP1b binding inh	JMJD2A Tudor	L3MBTL1 block	G9a inh	BAZ2B inh
O=C(NC(=S)NCCO)c1sc2ccccc2c1Cl	38.4%	-7.7%	26.1%[11.4 µM]	25.1µM*	?
Cn1cncc1CNc1ncnc2ccc(-c3ccc4c(c3)OCO4)cc12	.	56.2µM*	.	.	.
Cc1ccc(CNc2ccc3c(c2)nc(C)n3C)cc1	-4.5%	-33.6%	-23.4%	25.1µM*	?
O=C(CCCn1c(=O)c2cccn2c2cccnc21)Nc1ccccc1C(F)(F)F	16.4%	-18.7%	.	-6.2%[59 µM]	-9.3%
CCOc1ccc(CNC(=O)c2cnc(SC)nc2CC)cc1	47.6%	-1.3%	.	-42.0%[59 µM]	3.3%
CC(=O)O[C@@]1(C(C)=O)CCC2C3CC(C)C4=CC(=O)CC[C@@]4(C)C3CC[C@]21C (stereo partly drawn)	.	.	.	-21.1%[2.33 µM]	.
CC1CN(CCCOc2ccc([N+](=O)[O-])cc2)CC(C)O1 (stereo not drawn)	?	14.1µM*	2.7%	10µM*	-8.8%
CCc1ccc(S(=O)(=O)N2CCN(Cc3ccco3)CC2)cc1	5.4%	-14.3%	.	86.4%	3.1%
Cc1cc[n+](-c2nc([O-])sc2/C=N/Nc2ccc([N+](=O)[O-])cc2)cc1	-20.7%	-32.6%	.	44.7µM*	?
NS(=O)(=O)c1ccc(N=Nc2c[nH]c(=O)c(O)c2)cc1	50.1µM*	7.08µM*	?	11.2µM*	7.94µM*
CC(=O)OCOC(c1ccc2ccccc2c1)P(=O)(OCOC(C)=O)OCOC(C)=O (stereo not drawn)	.	.	.	-0.1%[59 µM]	.
CCn1c(=S)sc2c(=O)n(-c3ccccc3)c(=S)[nH]c21	3.4%	-18.5%	.	10µM*	-1.4%
Cc1ccc(S(=O)(=O)N2CCN(C(=O)COc3ccc(-c4nnco4)cc3)CC2)cc1	51.6%	-33.6%	-4.3%	-4.3%[59 µM]	-2.0%
Cn1c(N)c(C(=O)COC(=O)C2(c3ccc(Cl)cc3)CCCC2)c(=O)n(C)c1=O	-5.7%	3.16µM*	.	-1.9%[12.7 µM]	-5.6%
CS(=O)(=O)N1N=C(c2ccco2)CC1c1cccc([N+](=O)[O-])c1 (stereo not drawn)	14.9%	-12.6%	11.2%	.	16.3%
CC(=O)N1CCc2cc(S(=O)(=O)N3CCN(c4ccc(C)cc4)C(C)C3)ccc21 (stereo not drawn)	-1.5%	-14.7%	.	-1.2%[59 µM]	-3.3%
CCOc1ccccc1C(=O)N(Cc1cc(OC)c(OC)c(OC)c1)c1ccccn1	35.6%	-7.9%	.	0.3%[59 µM]	-2.1%
COCCNc1c(-c2cc3ccc(C)c(C)c3[nH]c2=O)nc2ccccn12	9.8%	-33.7%	-18.9%	?	-28.9%
Cc1ccc(S(=O)(=O)Nc2cccc3ccc[n+](C)c23)cc1	.	50.1µM*	.	.	.
Cc1ccc(NC(=O)CN2C(=O)S/C(=C\c3ccc(-c4cccc(C(=O)O)c4C)o3)C2=O)cc1	.	.	.	11.2µM*	25.1µM*
Cc1cc(NCCCn2ccnc2)n2ncc(-c3ccc(Cl)cc3)c2n1	-2.3%	?	-2.3%	37.1%[59 µM]	?
CC1CN(CCOc2ccc([N+](=O)[O-])cc2)CC(C)O1 (stereo not drawn)	?	6.31µM*	6.8%	2.51µM*	?
COc1ccc(-c2cn(-c3ccc(C)cc3)c(S(=O)(=O)CC(=O)Nc3ccccc3)n2)cc1	28.0%	?	.	?	-27.3%
CC1=C(C(=O)OC(C)C)C(c2cccc([N+](=O)[O-])c2)C(C(=O)OC2CN(C(c3ccccc3)c3ccccc3)C2)=C(N)N1 (stereo not drawn)	.	.	.	-7.1%[12.7 µM]	.
C#CCOCCOCCOCCNc1nc(N2CCN(C(=O)CCCCCCCCCCNC(=O)[C@H](CCCCN)n3cc(C[C@@H](C)CC)nn3)CC2)nc(N2CCN(C(=O)CCCCCCCCCCNC(=O)[C@H](CCCCN)n3cc(C[C@@H](C)CC)nn3)CC2)n1	70.8µM*	50.1µM*	.	.	.
SMILES	HP1b binding inh	JMJD2A Tudor	L3MBTL1 block	G9a inh	BAZ2B inh
O=c1[nH]c2ccc(S(=O)(=O)Nc3ccc(Cl)cc3)cc2o1	56.5%	-7.6%	.	?	-9.7%
O=C1CCc2cc(S(=O)(=O)Nc3cccc(F)c3)ccc2N1	.	-17.0%	.	.	.
Cc1cc(C)cc(-n2c(C)cc(/C=N\NC(=O)COc3cccc4cccnc34)c2C)c1	1.8%	?	-10.3%	44.7µM*	?
CC1CN(C(=O)COc2coc(CN3CCc4ccccc4C3)cc2=O)CC(C)O1 (stereo not drawn)	38.2%	-0.7%	9.1%	44.7µM*	-3.9%
Cc1ccc(C(=O)NC(c2ccco2)c2cc(Cl)c3cccnc3c2O)cc1 (stereo not drawn)	.	-9.9%	.	.	.
O=C(NCCO)/C(=C\c1ccco1)NC(=O)c1ccco1	37.9%	-6.2%	1.8%	31.6µM*	-0.7%
CC(C)(Sc1ccc(CCN(CCCCC2CCCCC2)C(=O)NC2CCCCC2)cc1)C(=O)O	13.6%	79.4µM*	-0.2%	79.4µM*	79.4µM*
CCOC(=O)C1CCC(CN(Cc2ccc(Cl)cc2)S(=O)(=O)c2cc(Cl)cc(Cl)c2)CC1 (stereo not drawn)	46.0%	-6.4%	.	10.0%[59 µM]	14.1%
O=C1OC(c2ccccc2)=N/C1=C\C=C\c1ccco1	-17.3%	?	?	.	?
COc1ccc(CCN2CC(C(=O)Nc3ccc4c(c3)OCO4)CC2=O)cc1OC (stereo not drawn)	?	79.4µM*	.	1.1%[59 µM]	?
CC(=O)c1cccc(NC(=O)Cn2nc(C)n3cccc3c2=O)c1	29.6%	-3.6%	.	-16.2%[59 µM]	-21.1%
Cn1c(=O)c2cc(S(=O)(=O)NC(C(=O)N3CCCCCC3)c3ccccc3)ccc2n(C)c1=O (stereo not drawn)	77.3%	-2.8%	.	44.7µM*	14.2%
CCCCN(C)C1=Nc2cccc3cccc1c23	24.4%	?	.	10µM*	-0.9%
O=C1CCc2cc([S+](=O)([O-])Nc3ccc(N[S+](=O)([O-])c4ccc5c(c4)CCC(=O)N5)cc3)ccc2N1	.	-5.7%	.	.	.
O=C(O/N=C\c1ccc(N2CCCCC2)c([N+](=O)[O-])c1)c1cccc(Cl)c1	?	?	-2.7%	28.2µM*	?
Cc1cc(C)cc(NC(=O)Cn2cc(S(=O)(=O)NC(C)(C)C)c(S(=O)(=O)NC(C)(C)C)c2)c1	1.1%	-24.9%	.	-28.3%[59 µM]	0.1%[57.1 µM]
COc1ccc(CCN2CCCC(CN(C)Cc3cc(Cl)c(O)c(OC)c3)C2)cc1 (stereo not drawn)	46.6%	-18.3%	-1.3%	70.8µM*	-30.5%
CC(=O)c1sc(NC(=O)CCS(=O)(=O)c2ccccc2)nc1C	23.7%	-5.2%	.	51.2%	-14.3%
CC(=O)C(Sc1nc(N(C)C)nc(N(C)C)n1)C(=O)Nc1ccccc1 (stereo not drawn)	54.9%	6.5%	-1.2%[11.4 µM]	?	-23.6%
COc1ccc([N+](=O)[O-])cc1/C=N/NC(=O)/C(=C\c1cccs1)NC(=O)c1ccccc1	5.8%	-22.9%	0.0%	89.1µM*	-20.8%
Cc1cccc(OCC(=O)Nc2ccc3oc(=O)ccc3c2)c1C	30.2%	-1.4%	.	50.1µM*	-11.5%
